Where “and” joins values, the source holds several entries; their conditions need not be identical. Equal entries are not always repeated. About 83,000 compounds went through this panel and 20% of them were active in at least one assay; those are over-represented in the sample as a whole.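 For each line, cells grew in 96-well plates with the test compound present at a single concentration for 48 hours.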 Calls of active or inactive are those of the source. How the source made its calls: active means growth percent below 10; inactive means the rest.
Key:
Assay in all cases: NCI-60 one-dose screen, 48 h (100 = growth as untreated, 0 = no growth, -100 = all killed)
Settings in all cases: 10 µM unless noted
[1] = tested on: NCI-H23 lung
[2] = tested on: NCI-H226 lung
[3] = tested on: NCI-H322M lung
[4] = tested on: HOP-62 NSCLC
[5] = tested on: NCI-H460 lung
[6] = tested on: HOP-92 NSCLC
[7] = tested on: NCI-H522 lung
[8] = tested on: A549/ATCC NSCLC
[9] = tested on: 786-0 renal
[10] = tested on: COLO 205 colon
[11] = tested on: DU-145 prostate
[12] = tested on: K-562 leukemia
[13] = tested on: MALME-3M melanoma
[14] = tested on: MDA-MB-231 breast
[15] = tested on: RXF 393 renal
[16] = tested on: SF-268 CNS
[17] = tested on: SF-295 CNS
[18] = tested on: SF-539 CNS
[19] = tested on: UACC-257 melanoma
[20] = tested on: M14 melanoma

COc1ccc(C/C(C)=C(\c2ccc(O)cc2)c2ccc(OCCCN(C)C)cc2)cc1
growth [1]: 91.8% (inactive) | growth [2]: 94.2% (inactive) | growth [3]: 94% (inactive) | growth [4]: 111% (inactive) | growth [5]: 93.7% (inactive) | growth [6]: 68.7% (inactive) | growth [7]: 91.5% (inactive) | growth [8]: 90.6% (inactive) | growth [9]: 101% (inactive) | growth [10]: 97% (inactive) | growth [11]: 101% (inactive) | growth [12]: 70.4% (inactive) | growth [13]: 97.1% (inactive) | growth [14]: 106% (inactive) | growth [15]: 89.5% (inactive) | growth [16]: 88.1% (inactive) | growth [17]: 104% (inactive) | growth [18]: 107% (inactive) | growth [19]: 92.4% (inactive) | growth [20]: 99.4% (inactive)

Clc1ccc2c(NCCN3CCN(c4ccnc(N5CCCC5)n4)CC3)ccnc2c1
growth [1]: 56.8% (inactive) | growth [2]: 80.3% (inactive) | growth [3]: 44.3% (inactive) | growth [4]: 77.3% (inactive) | growth [5]: 16.7% (inactive) | growth [6]: 23.3% (inactive) | growth [7]: 45% (inactive) | growth [8]: 24.6% (inactive) | growth [9]: 29.4% (inactive) | growth [10]: -46.5% (active) | growth [11]: 58.1% (inactive) | growth [12]: 0.171% (active) | growth [13]: -43.3% (active) | growth [14]: 4.01% (active) | growth [15]: -59.2% (active) | growth [16]: 33% (inactive) | growth [17]: 52.9% (inactive) | growth [18]: -63.1% (active) | growth [19]: -62% (active) | growth [20]: -55.7% (active)

COc1ccc(-c2nn3c(-c4cc(F)c(Cl)cc4Cl)nnc3s2)cc1
growth [1]: 54.1% (inactive) | growth [2]: 80% (inactive) | growth [3]: 79.2% (inactive) | growth [4]: 30.6% (inactive) | growth [5]: 32.5% (inactive) | growth [6]: 37.6% (inactive) | growth [7]: 23.1% (inactive) | growth [8]: 51.1% (inactive) | growth [9]: 46.2% (inactive) | growth [10]: 62.9% (inactive) | growth [11]: 77.3% (inactive) | growth [12]: 16.1% (inactive) | growth [13]: 41.4% (inactive) | growth [14]: 55.2% (inactive) | growth [15]: 61.4% (inactive) | growth [16]: 60.3% (inactive) | growth [17]: 13.1% (inactive) | growth [18]: 47% (inactive) | growth [19]: 72.6% (inactive) | growth [20]: 15.5% (inactive)

CC1(Cc2ccccc2)CC2=C(C(=O)O1)C(c1ccccc1)NC(=O)N2 (stereo not given)
growth [1]: 100% (inactive) | growth [2]: 101% (inactive) | growth [3]: 98.6% (inactive) | growth [4]: 97.4% (inactive) | growth [5]: 110% (inactive) | growth [6]: 77% (inactive) | growth [7]: 95.4% (inactive) | growth [8]: 112% (inactive) | growth [9]: 100% (inactive) | growth [10]: 106% (inactive) | growth [11]: 111% (inactive) | growth [12]: 78.4% (inactive) | growth [13]: 104% (inactive) | growth [14]: 103% (inactive) | growth [15]: 108% (inactive) | growth [16]: 110% (inactive) | growth [17]: 104% (inactive) | growth [18]: 94.5% (inactive) | growth [19]: 101% (inactive) | growth [20]: 98% (inactive)

C=C(CNCCO)[C@@H]1CC[C@]2(CO)CC[C@]3(C)[C@H](CC[C@@H]4[C@@]5(C)CCC(NCCc6ccc(O)cc6)C(C)(C)[C@@H]5CC[C@]43C)[C@@H]12 (stereo not given in full)
growth [1]: -63% (active) | growth [2]: -47.6% (active) | growth [3]: -41% (active) | growth [4]: -84.4% (active) | growth [5]: -80.4% (active) | growth [6]: -66.1% (active) | growth [7]: -79.5% (active) | growth [8]: -71.3% (active) | growth [9]: -92.8% (active) | growth [10]: -84.4% (active) | growth [11]: -84.1% (active) | growth [12]: -57.3% (active) | growth [13]: -86.8% (active) | growth [14]: -80% (active) | growth [15]: -85.7% (active) | growth [16]: -74.8% (active) | growth [17]: -85.4% (active) | growth [18]: -93.6% (active) | growth [19]: -86.3% (active) | growth [20]: -91.6% (active)

CC[C@]12CN3CCc4c([nH]c5ccccc45)[C@@](C(=O)OC)(c4cc5c(cc4OC)N(C)[C@H]4[C@@](O)(C(=O)OC)[C@H](OC(C)=O)[C@]6(CC)C=CCN7CC[C@]54[C@@H]76)CC(C3)[C@H]1O2 (stereo not given in full)
growth [1]: 21.1% (inactive) | growth [2]: 42.6% (inactive) | growth [3]: 41% (inactive) | growth [4]: 50.9% (inactive) | growth [5]: -27.3% (active) | growth [6]: 9.26% (active) | growth [7]: -5.19% (active) | growth [8]: 20.9% (inactive) | growth [9]: 19.6% (inactive) | growth [10]: -49.9% (active) | growth [11]: -21.8% (active) | growth [12]: 16.6% (inactive) | growth [13]: 56.1% (inactive) | growth [14]: -28.8% (active) | growth [15]: 10.2% (inactive) | growth [16]: 26.4% (inactive) | growth [17]: -22.9% (active) | growth [18]: 2.86% (active) | growth [19]: 42.3% (inactive) | growth [20]: -29.3% (active)

O=[N+]([O-])c1ccc(S(=O)Cc2ccccc2)c([N+](=O)[O-])c1 (stereo not given)
growth [1]: 71.8% (inactive) and 82.7% (inactive) | growth [2]: 24.9% (inactive) | growth [3]: 99.5% (inactive) | growth [4]: 109% (inactive) and 47.2% (inactive) | growth [5]: 99.8% (inactive) and 103% (inactive) | growth [6]: 56.6% (inactive) and 7.51% (active) | growth [7]: -98.3% (active) and -79% (active) | growth [8]: 83.2% (inactive) and 40.6% (inactive) | growth [9]: 84.2% (inactive) and 51.2% (inactive) | growth [10]: -98.2% (active) and -92.3% (active) | growth [11]: 79.3% (inactive) and 70.5% (inactive) | growth [12]: 25.9% (inactive) | growth [13]: -61.7% (active) and -33.4% (active) | growth [14]: 74.6% (inactive) and 82.1% (inactive) | growth [15]: -36.6% (active) and -28.2% (active) | growth [16]: 86.6% (inactive) and 88.5% (inactive) | growth [17]: 95.9% (inactive) | growth [18]: 90.7% (inactive) and 46.3% (inactive) | growth [19]: 37% (inactive) and 69.3% (inactive) | growth [20]: 55.8% (inactive) and 31.7% (inactive)

Nc1nc(N)c2c(n1)NC(c1cccc(Nc3ccnc4cc(C(F)(F)F)ccc34)c1)CC(c1ccc(F)cc1)=N2 (stereo not given)
growth [1]: 70.4% (inactive) | growth [2]: 80% (inactive) | growth [3]: 86.4% (inactive) | growth [4]: 48.7% (inactive) | growth [5]: 18% (inactive) | growth [6]: 31.6% (inactive) | growth [7]: 48.2% (inactive) | growth [8]: 40.1% (inactive) | growth [9]: 60.4% (inactive) | growth [10]: 29.1% (inactive) | growth [11]: 63.8% (inactive) | growth [12]: 9.19% (active) | growth [13]: 53.2% (inactive) | growth [14]: 44.8% (inactive) | growth [15]: 42.8% (inactive) | growth [16]: 52.2% (inactive) | growth [17]: 49.2% (inactive) | growth [18]: 73.8% (inactive) | growth [19]: 74.8% (inactive) | growth [20]: 27.7% (inactive)

Cn1ccnc1CN1CCSC(C(=O)Nc2ccccc2)C1 (stereo not given)
growth [1]: 101% (inactive) | growth [2]: 87.1% (inactive) | growth [3]: 88.7% (inactive) | growth [4]: 81.5% (inactive) | growth [5]: 94.8% (inactive) | growth [6]: 88.7% (inactive) | growth [7]: 85.6% (inactive) | growth [8]: 83.8% (inactive) | growth [9]: 98% (inactive) | growth [10]: 112% (inactive) | growth [11]: 100% (inactive) | growth [12]: 92.1% (inactive) | growth [13]: 96.6% (inactive) | growth [14]: 104% (inactive) | growth [15]: 94.2% (inactive) | growth [16]: 95.1% (inactive) | growth [17]: 92.9% (inactive) | growth [18]: 96% (inactive) | growth [19]: 79.6% (inactive) | growth [20]: 98.1% (inactive)

COc1ccc(C2Nc3nc(SC)nc(N)c3N=C3c4ccccc4CCC32)cc1 (stereo not given)
growth [1]: 72.4% (inactive) | growth [2]: 107% (inactive) | growth [3]: 109% (inactive) | growth [4]: 102% (inactive) | growth [5]: 86.7% (inactive) | growth [6]: 50.7% (inactive) | growth [7]: 90.9% (inactive) | growth [8]: 102% (inactive) | growth [9]: 93.6% (inactive) | growth [10]: 112% (inactive) | growth [11]: 70.9% (inactive) | growth [12]: 84.5% (inactive) | growth [13]: 108% (inactive) | growth [14]: 83.5% (inactive) | growth [15]: 122% (inactive) | growth [16]: 73.4% (inactive) | growth [17]: 105% (inactive) | growth [18]: 90.5% (inactive) | growth [19]: 122% (inactive) | growth [20]: 92.7% (inactive)

NCCOCCOc1ccccc1
growth [1]: 97.2% (inactive) | growth [2]: 103% (inactive) | growth [3]: 96.1% (inactive) | growth [4]: 109% (inactive) | growth [5]: 103% (inactive) | growth [6]: 64.8% (inactive) | growth [7]: 93.1% (inactive) | growth [8]: 104% (inactive) | growth [9]: 100% (inactive) | growth [10]: 113% (inactive) | growth [11]: 101% (inactive) | growth [12]: 108% (inactive) | growth [13]: 97.8% (inactive) | growth [14]: 114% (inactive) | growth [15]: 124% (inactive) | growth [16]: 97.8% (inactive) | growth [17]: 103% (inactive) | growth [18]: 108% (inactive) | growth [19]: 106% (inactive) | growth [20]: 102% (inactive)

CSc1nnc(-c2cc3c([nH]c4ccccc43)c(-c3cccc(O)c3)n2)n1-c1ccc(C)cc1
growth [1]: 70.9% (inactive) | growth [2]: 57.6% (inactive) | growth [3]: 70.3% (inactive) | growth [4]: 44.9% (inactive) | growth [5]: 11.4% (inactive) | growth [6]: 21.3% (inactive) | growth [7]: -2.1% (active) | growth [8]: 29.4% (inactive) | growth [9]: 37.8% (inactive) | growth [10]: 76.5% (inactive) | growth [11]: 62.8% (inactive) | growth [12]: 10.2% (inactive) | growth [13]: 42% (inactive) | growth [14]: 25.7% (inactive) | growth [15]: 2.76% (active) | growth [16]: 48.7% (inactive) | growth [17]: 15% (inactive) | growth [18]: 32.3% (inactive) | growth [19]: 42.5% (inactive) | growth [20]: 6.07% (active)

O=C1OCC2=C1C(c1cccc([N+](=O)[O-])c1)c1cc3c(cc1N2CCO)CCC3 (stereo not given)
growth [1]: 23.2% (inactive) | growth [2]: 38.2% (inactive) | growth [3]: 37.2% (inactive) | growth [4]: 31.3% (inactive) | growth [5]: 3.63% (active) | growth [6]: 51.4% (inactive) | growth [7]: -4.9% (active) | growth [8]: 11.7% (inactive) | growth [9]: 25.2% (inactive) | growth [10]: -27.1% (active) | growth [11]: 3.17% (active) | growth [12]: 7.29% (active) | growth [13]: 38.9% (inactive) | growth [14]: 30% (inactive) | growth [15]: 27.8% (inactive) | growth [16]: 33.1% (inactive) | growth [17]: -11.7% (active) | growth [18]: -16.4% (active) | growth [19]: 69.9% (inactive) | growth [20]: 3.09% (active)

Source: PubChem BioAssay (NCI)
